This is an account of results in PubChem BioAssay.

The target of assay [1] is ATP-dependent translocase ABCB1 (Homo sapiens) (UniProt P08183). Description: MDR1 (ABCB1) efflux transporter inhibition, cell-based (AID 377; in the data active = fluorescence slope change above about 50%). Particulars: MDR1-expressing cells, fluorescent substrate accumulation slope; stronger effect = higher value; concentration not given here.
Assay [2] can be described thus: polyglutamine-triggered caspase-3 activation inhibitors, cell-based (AID 1583). The following applies: polyglutamine-induced caspase-3 activation, cell assay; stronger effect = higher value;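 tested at 10 µM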.
Assay [3] is described as follows: suppressors of polyQ aggregation in yeast, 75Q-TubU reporter (AID 1593). The following applies: Yeast 75Q polyglutamine aggregation reporter.
Assay [4] is described as follows: rescue of polyQ-huntingtin neuronal dysfunction in worms, whole organism, C. elegans mechanosensory neurons, N-terminal huntingtin (AID 1599). Particulars: touch response, stronger effect = higher value.
The nature of assay [5]: inhibitors of mitochondrial cytochrome c release, biochemical, purified mitochondria (AID 1603).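 Also: mouse liver mitochondria challenged with calcium chloride; signal normalized to the plate average as 100%.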 The following applies: stronger effect = lower value.
Assay [6] in a line: inhibitors of polyQ protein aggregation (AID 1604). The following applies: polyglutamine-induced protein aggregation inhibition assay; stronger effect = higher value; tested at 2.5 µM.
Assay [7] is described as follows: enhancers of glutamate uptake in motor neurons, MN-1 cell line (AID 1612).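 Also: tested at 1 µM final; 0% = mean of DMSO vehicle wells on each plate; positive means more glutamate uptake than control and negative means less.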 Particulars: MN-1 motor neuron cells, stronger effect = higher value.
A short description of assay [8]: reducers of polyQ inclusions in PC12 cells, cell-based, NGF-treated PC12, GFPQ80 (AID 1614).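 Also: lower means fewer inclusions and 0 means no inclusions at all.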 The following applies: PC12 NGF-treated GFP-polyQ80 inclusion reduction.
Assay [9] is described as follows: suppressors of polyglutamine aggregation in yeast, 75Q-TubH (AID 1616). Particulars: S. cerevisiae 75Q-TubH polyglutamine aggregation suppression; stronger effect = higher value.
A short description of assay [10]: circadian clock period modulators, cell-based, LOPAC library, luminescence reporter (AID 2774).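 Also: values are relative to mean of DMSO wells on each plate.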 The following applies: circadian reporter cells, at 7 µM, actives lie on both sides.
Assay [11] can be described thus: hESC survival regulators, cell-based (AID 493140).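 Also: cells exposed to compounds for four days before counting.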 The following applies: human embryonic stem cell survival screen; stronger effect = higher value.

Several values for one entry are separate records, joined by “and”; a condition that tells them apart may be missing. Equal entries are not always repeated. Records with an inconclusive call do not appear. For some of these results: Results with a measured potency or affinity are listed apart. Activity calls are given as the source filed them. Unless noted, no rule for the calls is given here.

Chain of ATP-dependent translocase ABCB1 (Homo sapiens) (P08183 whole entry, looked up): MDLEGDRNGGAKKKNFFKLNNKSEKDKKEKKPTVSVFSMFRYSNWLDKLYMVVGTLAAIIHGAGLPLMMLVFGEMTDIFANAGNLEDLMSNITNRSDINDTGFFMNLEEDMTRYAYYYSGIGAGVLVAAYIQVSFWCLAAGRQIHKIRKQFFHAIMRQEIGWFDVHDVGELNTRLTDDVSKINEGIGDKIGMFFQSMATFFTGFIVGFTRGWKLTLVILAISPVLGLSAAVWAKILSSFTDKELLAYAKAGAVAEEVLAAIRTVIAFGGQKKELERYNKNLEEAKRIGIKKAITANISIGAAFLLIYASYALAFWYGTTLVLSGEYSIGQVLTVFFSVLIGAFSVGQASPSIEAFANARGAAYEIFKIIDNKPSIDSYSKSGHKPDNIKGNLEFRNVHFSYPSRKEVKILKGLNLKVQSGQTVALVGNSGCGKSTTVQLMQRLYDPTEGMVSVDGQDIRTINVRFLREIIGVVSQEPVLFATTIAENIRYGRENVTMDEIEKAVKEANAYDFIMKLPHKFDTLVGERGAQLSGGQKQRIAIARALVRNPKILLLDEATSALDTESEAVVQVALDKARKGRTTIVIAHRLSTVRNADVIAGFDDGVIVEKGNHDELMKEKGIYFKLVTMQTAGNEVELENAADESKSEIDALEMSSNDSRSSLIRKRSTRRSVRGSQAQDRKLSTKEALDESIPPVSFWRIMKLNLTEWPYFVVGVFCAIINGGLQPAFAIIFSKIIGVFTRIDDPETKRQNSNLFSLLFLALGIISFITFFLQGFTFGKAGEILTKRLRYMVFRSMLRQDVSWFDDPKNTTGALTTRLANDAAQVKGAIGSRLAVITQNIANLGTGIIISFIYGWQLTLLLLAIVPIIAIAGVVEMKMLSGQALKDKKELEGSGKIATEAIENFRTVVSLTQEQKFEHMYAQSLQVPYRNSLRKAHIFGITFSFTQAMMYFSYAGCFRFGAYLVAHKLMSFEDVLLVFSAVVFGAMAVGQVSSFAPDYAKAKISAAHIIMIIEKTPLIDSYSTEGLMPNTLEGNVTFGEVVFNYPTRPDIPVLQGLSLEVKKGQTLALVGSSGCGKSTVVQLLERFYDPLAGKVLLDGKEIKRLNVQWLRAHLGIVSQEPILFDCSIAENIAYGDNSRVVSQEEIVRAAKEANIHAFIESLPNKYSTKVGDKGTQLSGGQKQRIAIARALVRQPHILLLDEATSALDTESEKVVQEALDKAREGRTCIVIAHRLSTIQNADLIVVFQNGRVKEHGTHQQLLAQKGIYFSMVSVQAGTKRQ

One may read the inhibition as the change of the read-out against control, counted positive when it falls. With `COc1ccc(CN(CCN(C)C)c2ccccn2)cc1`, the fluorescence slope change in assay [1] was 102% (active). Moreover, the inhibition in assay [2] is 17.1%. In assay [3], this compound gave a score of 1.86. In assay [4], this compound yielded a rescue above control of 23.5. For the same compound, the cytochrome c release ratio in [5] stood at 0.92. The inhibition of aggregation in [6] was 12.7%. Also, in assay [7], the glutamate uptake change was found to be 0.17%. Further, the inclusion score in assay [8] stood at 2. This compound also displayed an aggregation suppression score in [9] of 1.48. Also, in [10], the period change is 0.06 h (inactive). For the same compound, the survival in assay [11] was 21.9 (inactive).

`CCCCC1C(=O)N(c2ccccc2)N(c2ccccc2)C1=O`: the inhibition in [2] stood at 9.66%. The same compound displayed a score in assay [3] of 0.64. In assay [4], this compound had a rescue above control of 2.39. In addition, the cytochrome c release ratio in assay [5] was determined as 0.96. The same compound showed an inhibition of aggregation in [6] of 76%. Besides, the glutamate uptake change in assay [7] is -15.3%. This compound yielded an inclusion score in assay [8] of 2. In [9], the aggregation suppression score stood at 0.296. In addition, the period change in assay [10] was 0.01 h (inactive).

With `C#CCN(C)Cc1ccccc1`, the fluorescence slope change in [1] is 71.9% (active). In addition, the inhibition in assay [2] stood at 17%. The score in assay [3] amounted to 1.16. The same compound had a rescue above control in assay [4] of 30.7. Besides, the cytochrome c release ratio in assay [5] was determined as 1.06. The compound further yielded an inhibition of aggregation in [6] of 0%. Also, the glutamate uptake change in [7] is -1.37%. The inclusion score in assay [8] was determined as 2. Further, the aggregation suppression score in assay [9] came out at 1.43. Further, the period change in assay [10] is 0.06 h (inactive). Moreover, the survival in assay [11] was 31.2 (inactive).

As to `COCCc1ccc(OCC(O)CNC(C)C)cc1` (centres undefined), the fluorescence slope change in assay [1] was 51% (active). The inhibition in assay [2] is 9.55%. This compound returned a score in assay [3] of 0.98. This compound also displayed a rescue above control in [4] of -6.09. The cytochrome c release ratio in assay [5] came out at 0.97. In assay [6], this compound had an inhibition of aggregation of 69.7%. In addition, in assay [7], the glutamate uptake change is -0.51%. The compound further yielded an inclusion score in assay [8] of 2. The compound also yielded an aggregation suppression score in [9] of 0.579. Also, in assay [10], the period change is 0.045 h (inactive). Further, the survival in assay [11] is 15.4 (inactive).

Take `CN(C)CCOC(=O)COc1ccc(Cl)cc1`: the fluorescence slope change in assay [1] is -15.2% (inactive). Moreover, the inhibition in assay [2] came out at 6.84%. The compound also registered a score in [3] of 1.08. The compound also returned a rescue above control in [4] of -6.72. For the same compound, in assay [5], the cytochrome c release ratio is 0.96. In [6], the inhibition of aggregation stood at 83.1%. Further, the glutamate uptake change in assay [7] was -7.05%. Besides, the inclusion score in [8] came out at 2. Besides, the aggregation suppression score in assay [9] is 1.56. Besides, the period change in assay [10] is -0.09 h (inactive). In addition, the survival in assay [11] was 8.75 (inactive).

Consider `Nc1ccc(S(=O)(=O)Nc2ccnn2-c2ccccc2)cc1`, for which the inhibition in [2] was -0.92%. Moreover, the score in assay [3] worked out at 1.43. Besides, the rescue above control in assay [4] is -6.57. The cytochrome c release ratio in [5] came to 0.99. This compound gave an inhibition of aggregation in assay [6] of 4.55%. Also, the glutamate uptake change in assay [7] was determined as 16.6%. For the same compound, the inclusion score in assay [8] stood at 2. For the same compound, the aggregation suppression score in assay [9] was found to be 0.956. Besides, the period change in assay [10] is 0.065 h (inactive). Besides, the survival in [11] is 28 (inactive).

Regarding `CN(C)C(=O)Oc1cccc([N+](C)(C)C)c1`, the inhibition in assay [2] was 15.7% and 16.9%. Besides, the score in [3] was 1.16 and 1.39. The rescue above control in assay [4] was 10.4 and -12.8. Also, in [5], the cytochrome c release ratio is 0.9 and 1.01. The inhibition of aggregation in assay [6] was 74.6% and 38%. The glutamate uptake change in [7] is -18.8% and 13.6%. The inclusion score in [8] is 2. For the same compound, the aggregation suppression score in assay [9] was 0.695 and 1.29. In addition, the period change in assay [10] was 0.06 h (inactive). Also, in [11], the survival is 12.1 (inactive).

With `O=C1NCC2(CCN(CCc3ccccc3)CC2)O1`, in assay [1], the fluorescence slope change is 54.1% (active). The inhibition in assay [2] was -2.12%. Besides, in assay [3], the score stood at 1.22. In addition, the rescue above control in assay [4] was -3.96. The cytochrome c release ratio in [5] came out at 1.11. This compound also came in with an inhibition of aggregation in assay [6] of 88.9%. The glutamate uptake change in assay [7] was -8.17%. For the same compound, the inclusion score in assay [8] worked out at 2. The compound also yielded an aggregation suppression score in [9] of 1.64. Also, the period change in [10] was 0 h (inactive). Moreover, the survival in [11] is 18.8 (inactive).

`COc1ccc(CCN(C)CCCC(C#N)(c2ccc(OC)c(OC)c2)C(C)C)cc1OC` (centres undefined): the inhibition in [2] was 15.1%. This compound showed a score in assay [3] of 1.28. The same compound yielded a rescue above control in [4] of 2.45. Also, the cytochrome c release ratio in [5] was found to be 0.62. The inhibition of aggregation in [6] worked out at 62.8%. The glutamate uptake change in assay [7] turned out to be 24.7%. Moreover, the inclusion score in assay [8] was 2. Further, the aggregation suppression score in [9] was found to be 1.45. The period change in [10] was 0.12 h (inactive). Moreover, in assay [11], the survival is 22.4 (inactive).
